Inconclusive results are not listed. Where a call stands in place of a potency, no number is given. Activity calls are given as the source filed them. The call rests on the fitted dose curve; in most records, active means well fitted inhibition curve with a large enough effect; inconclusive means small, poorly fitted or top-dose-only effect, or effect the other way; inactive means flat fitted curve, though single readings scatter.
The molecules below were run against ATP-dependent 6-phosphofructokinase (Trypanosoma brucei brucei) (UniProt O15648) (assay: qHTS Assay to Find Inhibitors of T. brucei phosphofructokinase: hit validation (AID 492961;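 further: luminescence reports ADP formed as PFK phosphorylates fructose-6-phosphate with ATP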)). Conditions: T. brucei PFK, ADP-Glo luminescence; series mostly up to 51.4 µM.
Method in brief: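 Compounds titrated; %activity normalized to 0x and 1x enzyme controls, curve-fitted. Readout: ADP-Glo luminescence after 45 min room-temperature reaction of 1.25 nM PFK, 0.1 mM ATP, 0.5 mM F6P, pH 8.0.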

Sequence of ATP-dependent 6-phosphofructokinase (Trypanosoma brucei brucei) (O15648 whole entry, looked up): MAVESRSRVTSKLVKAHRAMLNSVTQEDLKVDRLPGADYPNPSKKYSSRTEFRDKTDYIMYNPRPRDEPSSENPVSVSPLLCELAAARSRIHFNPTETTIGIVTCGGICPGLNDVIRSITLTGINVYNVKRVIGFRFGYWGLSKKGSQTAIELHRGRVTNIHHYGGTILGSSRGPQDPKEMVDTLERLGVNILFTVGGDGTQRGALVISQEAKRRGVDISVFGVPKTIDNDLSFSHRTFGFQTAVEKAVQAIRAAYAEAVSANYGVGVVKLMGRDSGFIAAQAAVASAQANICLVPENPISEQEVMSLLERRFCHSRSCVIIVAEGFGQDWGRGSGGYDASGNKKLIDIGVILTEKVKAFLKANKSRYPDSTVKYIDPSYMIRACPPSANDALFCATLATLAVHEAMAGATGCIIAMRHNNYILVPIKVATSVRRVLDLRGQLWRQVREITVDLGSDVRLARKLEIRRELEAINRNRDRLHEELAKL

Row | Compound | Potency
1 | O=CCCCC=O | inactive
2 | C[C@H]1C[C@H]2[C@@H]3CCC4=CC(=O)C=C[C@]4(C)[C@@]3(F)[C@@H](O)C[C@]2(C)[C@@]1(O)C(=O)CO | inactive
3 | CCCC(=O)O[C@]1(C(=O)CCl)[C@H](C)C[C@@H]2[C@H]3CCC4=CC(=O)C=C[C@]4(C)[C@@]3(F)C(=O)C[C@@]21C | inactive
4 | CCOC(=O)C1=C(C)NC(C)=C(C(=O)OCC)C1c1ccccc1C=CC(=O)OC(C)(C)C | inactive
5 | CCCCCCCCCCCC[n+]1ccc2ccccc2c1 | inactive
6 | Cc1ccccc1OCC(O)CNCCOc1ccc(C(N)=O)cc1 (centres undefined) | inactive
7 | CC(NNC(=O)c1ccccc1)c1ccccc1 (centres undefined) | inactive
8 | O=S(=O)(O)c1cc(O)c2c(N=Nc3ccc(Nc4ccccc4)c4c(S(=O)(=O)O)cccc34)cc(S(=O)(=O)O)cc2c1 | inactive
9 | CCCCCCCCCCCCCCCC(=O)OCC(COC(=O)CCCCCCCCCCCCCCC)OC(=O)CCCCCCCCCCCCCCC | inactive
10 | COC(C(=O)C(O)C(C)O)C1Cc2cc3cc(OC4CC(OC5CC(O)C(O)C(C)O5)C(O)C(C)O4)c(C)c(O)c3c(O)c2C(=O)C1OC1CC(OC2CC(OC3CC(C)(O)C(O)C(C)O3)C(O)C(C)O2)C(O)C(C)O1 (centres undefined) | inactive
11 | O=C(O)CN(CCN(CC(=O)O)CC(=O)O)CC(=O)O | inactive
12 | CC(C)(C)NC(=O)[C@@H]1C[C@@H]2CCCC[C@@H]2CN1C[C@@H](O)[C@H](Cc1ccccc1)NC(=O)[C@H](CC(N)=O)NC(=O)c1ccc2ccccc2n1 | inactive
13 | CC1=C(/C=C/C(C)=C/C=C/C(C)=C/C=C/C=C(C)/C=C/C=C(C)/C=C/C2=C(C)CCCC2(C)C)C(C)(C)CCC1 | inactive
14 | COC(=O)[C@H]1[C@H]2C[C@@H]3c4[nH]c5ccccc5c4CCN3C[C@H]2C[C@@H](OC(=O)c2cc(OC)c(OC)c(OC)c2)[C@@H]1OC | inactive
15 | O=C(O)CCC(=O)C(=O)O | inactive
16 | CO[C@H](C(=O)[C@@H](O)[C@@H](C)O)C1Cc2cc3cc(O[C@H]4C[C@@H](O[C@H]5C[C@@H](O)[C@H](O)[C@@H](C)O5)[C@@H](O)[C@@H](C)O4)c(C)c(O)c3c(O)c2C(=O)[C@H]1O[C@H]1C[C@@H](O[C@H]2C[C@@H](O[C@H]3C[C@](C)(O)[C@H](O)[C@@H](C)O3)[C@H](O)[C@@H](C)O2)[C@H](O)[C@@H](C)O1 (some centres undefined) | inactive
17 | C#CCOc1ccc2c(C)cc(=O)oc2c1 | inactive

Row | Compound | Potency
18 | C#C[C@]1(O)CC[C@H]2[C@@H]3CCC4=CCCC[C@@H]4[C@H]3C(=C)C[C@@]21CC | inactive
19 | C[C@@H]1CCC2[C@@H](C)[C@@H](O)O[C@@H]3O[C@@]4(C)CC[C@@H]1[C@@]23OO4 (some centres undefined) | inactive
20 | C[C@]12O[C@H](C[C@]1(O)CO)n1c3ccccc3c3c4c(c5c6ccccc6n2c5c31)CNC4=O | inactive
21 | CCN(CC)CCOc1ccc(-c2nc3cc(Cl)ccc3s2)cc1 | inactive
22 | CC(C)(C)C(=O)OCOC(=O)[C@@H]1N2C(=O)[C@@H](N=CN3CCCCCC3)[C@H]2SC1(C)C | inactive
23 | Cc1c(C)c2c(c(C)c1O)CC[C@@](C)(CCC[C@H](C)CCC[C@H](C)CCCC(C)C)O2 | inactive
24 | CC1=CCC(C(C)(C)O)CC1 (centres undefined) | inactive
25 | Cc1cc(C(=O)NNCc2ccccc2)no1 | inactive
26 | CC(=O)Oc1cc(C)c(OC(C)=O)c2ccccc12 | inactive
27 | COC(F)(F)C(Cl)Cl | inactive
28 | CC(C(=O)O)c1ccc(N2Cc3ccccc3C2=O)cc1 (centres undefined) | inactive
29 | CCC(=O)NCCC1CCc2ccc3c(c21)CCO3 (centres undefined) | inactive
30 | CCN(CC)Cc1cc(Nc2ccnc3cc(Cl)ccc23)ccc1O | inactive
31 | CC[C@@]1(O)C(=O)OCc2c1cc1n(c2=O)Cc2cc3c([N+](=O)[O-])cccc3nc2-1 | inactive
32 | CN1C(=O)CN2CCc3ccccc3C2c2cc(Cl)ccc21 (centres undefined) | inactive
33 | CC(C)=O | inactive
34 | CC1(C)C(C=C(Cl)Cl)C1C(=O)OCc1cccc(Oc2ccccc2)c1 (centres undefined) | inactive
